# Experimental data taken from the supplement of paper PMC7156485.
# “And” between values parts separate entries of the source, which are not always exact repeats. Identical values can stand only once. ± gives the standard deviation of the averaged measurements.
# Legend:
# Details in all cases: concentration: 10 µM; 24 h
# HCC1569 [1] = assay: cell number relative to DMSO (% of DMSO); higher = more cells (less growth inhibition / toxicity)
# Outline: (§1)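 Compounds were applied at 10 µM for 24 h at 37 °C, in triplicate, to HCC1569 and TDF cells. The cells were then fixed and stained for H1.0, and nuclei were counterstained with DAPI. Nuclear H1.0 intensity or cell number is reported relative to the plate control as a percent, taking the median of replicates. Smoothing for positional effects was applied to HCC1569 values only.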
# TDF [2] = assay: as above
# Outline: as §1
# TDF [3] = assay: H1.0 immunofluorescence intensity relative to DMSO (% of DMSO); higher = stronger H1.0 induction, active = 120 or more
# Outline: as §1
# HCC1569 [4] = assay: H1.0 immunofluorescence intensity relative to DMSO (% of DMSO); higher = stronger H1.0 induction, active = 140 or more
# Outline: as §1
# 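Throughout, for H1.0 immunofluorescence intensity relative to DMSO: TDF is a line of transformed human dermal fibroblasts of mesenchymal origin.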
# 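Throughout, for cell number relative to DMSO: TDF denotes transformed human dermal fibroblasts of mesenchymal origin.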
Compound,cell number (HCC1569 [1]),cell number (TDF [2]),H1.0 immunofluorescence intensity (TDF [3]),H1.0 immunofluorescence intensity (HCC1569 [4])
O=C(O)C=Cc1ccc(O)c(O)c1 [Caffeic Acid],99.9,115,87.2 (inactive),84.5 (inactive)
O=[N+]([O-])c1ccc([O-])c(OS(=O)(=O)[O-])c1.[K+].[K+] [dipotassium 5-nitro-2-oxidophenyl sulfate],99.5,108,90.9 (inactive),100 (inactive)
CNC(=O)C1OC(n2cnc3c(N)ncnc32)C(O)C1O (stereo unspecified) [5'-N-Methyl carboxamidoadenosine],110,110,104 (inactive),98.9 (inactive)
O=c1[nH]c2cc([N+](=O)[O-])c([N+](=O)[O-])cc2[nH]c1=O,105,111,91.9 (inactive),91.4 (inactive)
CN(CCOc1ccc(NS(C)(=O)=O)cc1)CCc1ccc(NS(C)(=O)=O)cc1 [Dofetilide],98,121,103 (inactive),99.5 (inactive)
CNc1cc(NS(=O)(=O)c2ccc(N)cc2)nc(NC)n1.Cl.Cl [Ro 04-6790 dihydrochoride],107,108,98.7 (inactive),84.4 (inactive)
CCn1cc(C(=O)O)c(=O)c2cc(F)c(N3CCN(C)CC3)cc21.CS(=O)(=O)O.O.O [Pefloxacine mesylate dihydrate],103,111,96.4 (inactive),109 (inactive)
Cl.NCCc1ccc(O)c(O)c1 [Dopamine hydrochloride],106,100,93.5 (inactive),89.7 (inactive)
CC1(C)CC1C(=O)NC(=CCCCCSCC(N)C(=O)O)C(=O)O (stereo unspecified) [Cilastatin],100,94,101 (inactive),119 (inactive)
O=C1NC(=O)C(c2cnc3ccccn23)=C1c1cn2c3c(cc(F)cc13)CN(C(=O)N1CCCCC1)CC2,66.9,63,138 (active),176 (active)
CN1c2cc3c(cc2N=C(c2ccc(C(=O)O)cc2)c2ccccc21)C(C)(C)CCC3(C)C,77,88.5,93.8 (inactive),112 (inactive)
CN1CCN(c2c(F)cc3c(=O)c(C(=O)O)cn(CCF)c3c2F)CC1 [Fleroxacin],101,87.2,102 (inactive),112 (inactive)
CNCCC(Oc1ccccc1OC)c1ccccc1.Cl (stereo unspecified) [Nisoxetine.HCl],105,101,92.1 (inactive),109 (inactive)
O=c1cc(-c2cccc3c2Sc2ccccc2S3)oc(N2CCOCC2)c1 [ATM Kinase Inhibitor],89.5,109,98.4 (inactive),113 (inactive)
CN(C)c1ccc(C2Nc3ccc4ccccc4c3C3=C2C(=O)CC(C)(C)C3)cc1Br (stereo unspecified),91.7,79.3,113 (inactive),130 (inactive)
CC1=CCC(C)(C)C=CC(=O)C(C)=CCC1 [Zerumbone],87.7,89.7,104 (inactive),121 (inactive)
CC(C)c1[nH]n(-c2c(Cl)cccc2Cl)c2nc(Cc3ccc(OCCO)cc3)nc(=O)c1-2 [Cdk/Crk Inhibitor],55,26.7,131 (active),143 (active)
COc1c2ccoc2cc2oc(=O)ccc12 [Bergapten],97.8,94,102 (inactive),99.9 (inactive)
Cc1oc(-c2ccccc2)nc1CCC(=O)c1ccc(CC2SC(=O)[N-]C2=O)cc1.[Na+] (stereo unspecified),103,106,96.4 (inactive),102 (inactive)
O=C(Nc1ccc(Cl)cc1)c1ccccc1NCc1ccncc1 [VEGF Receptor Tyrosine Kinase Inhibitor II],106,96.3,96.5 (inactive),98.1 (inactive)
N#CC(=Cc1ccc(O)c(O)c1)C(=O)NCc1ccccc1 [Tyrphostin AG 490],94.5,107,88.7 (inactive),99.7 (inactive)
O=C1N(c2ccccc2)c2ccccc2C1(Cc1ccncc1)Cc1ccncc1 [Linopirdine],108,112,93.9 (inactive),94.7 (inactive)
"O=C(O)C=Cc1cc(Br)c(Br)c(Br)c1Br [Casein Kinase II Inhibitor III, TBCA]",98.7,113,92.9 (inactive),105 (inactive)
COc1ccc(COc2ccc(Cc3cnc(N)nc3N)cc2OC)cc1 [cFMS Receptor Tyrosine Kinase Inhibitor],100,93.7,98.1 (inactive),130 (inactive)
CC(C)S(=O)(=O)N[C@H]1CCOC[C@@H]1c1ccc(-c2ccc(C#N)s2)cc1,100,98.3,96.5 (inactive),104 (inactive)

Compound,cell number (HCC1569 [1]),cell number (TDF [2]),H1.0 immunofluorescence intensity (TDF [3]),H1.0 immunofluorescence intensity (HCC1569 [4])
"CC(C)=CCC[C@@H](C)[C@H]1CC[C@H]2[C@@H]3CC=C4C[C@@H](O)CC[C@]4(C)[C@H]3CC[C@]12C [(3beta)-cholesta-5,24-dien-3-ol]",103,88.8,96 (inactive),101 (inactive)
CC(C)Cc1ccc(C(C)C(=O)NO)cc1 (stereo unspecified) [Ibuproxam],103,101,87.3 (inactive),95.2 (inactive)
CN(CCOc1ccc(CC2SC(=O)NC2=O)cc1)c1ccccn1.O=C(O)C=CC(=O)O (stereo unspecified) [Rosiglitazone maleate],103,113,92.5 (inactive),101 (inactive)
CCCc1cc(=O)oc2c(C(=O)N3CCCc4ccccc43)c(OC)cc(OC)c12,55.5,46.1,108 (inactive),159 (active)
Brc1ccc(C2CN3CCSC3=N2)cc1.O=C(O)C(=O)O (stereo not drawn) [S(-)-p-Bromotetramisole oxalate],107,107,99.6 (inactive),94.6 (inactive)
CC(C)CCNC(C)C1CCC2C3CC=C4CC(O)CCC4(C)C3CCC12C (stereo unspecified) [22-Azacholesterol],104,98.5,104 (inactive),110 (inactive)
CC1CC2C3CCC4=CC(=O)C=CC4(C)C3(F)C(O)CC2(C)C1(O)C(=O)CO (stereo unspecified) [Dexamethasone],100,102,81.6 (inactive),112 (inactive)
CC1CC=CC=CC=CC=CC(OC2OC(C)C(O)C(N)C2O)CC2OC(O)(CC(O)CC3OC3C=CC(=O)O1)CC(O)C2C(=O)O (stereo unspecified) [Pimaricin],106,94,94.9 (inactive),88.8 (inactive)
O=C1Nc2ccccc2C1=C1Nc2ccccc2C1=O [Indirubin],97.2,94.7,105 (inactive),102 (inactive)
CCCC(CCC)C(=O)[O-].[Na+] [Valproic acid sodium],108,119,95 (inactive),99.9 (inactive)
CC12CC3CC(C)(C1)CC(N)(C3)C2.Cl [Memantine.HCl],94.8,102,90.8 (inactive),100 (inactive)
O=C(O)C=CC(=O)O.O=C(O)C=CC(=O)O.OCCOCCN1CCN(C2=Nc3ccccc3Sc3ccccc32)CC1 [Quetiapine Fumarate],99.3,97.8,94.5 (inactive),100 (inactive)
O=C(O)C1CCCNC1 (racemic),109,103,97 (inactive),92.1 (inactive)
CN1CCN(C2=c3ccccc3=Nc3ccc(Cl)cc3N2)CC1 [Clozapine],99.6 ± 4.2,105 ± 0.29,95.4 (inactive),106 (inactive)
COc1ccc2c(c1)c(CC(=O)O)c(C)n2Cc1ccc(Cl)cc1 [1-(4-Chlorobenzyl)-5-methoxy-2-methylindole-3-acetic acid],104,91,96.8 (inactive),103 (inactive)
CCCCCCCCCCCCCCCCCC(=O)NCC(COP(=O)([O-])OCC[N+](C)(C)C)OC (racemic) [rac-2-Methoxy-3-octadecanamido-1-propylphosphocholine],101,84.5,95.2 (inactive),101 (inactive)
OCC1OC(Oc2ccc(O)cc2)C(O)C(O)C1O (stereo unspecified) [Arbutin],99.6,101,102 (inactive),92.1 (inactive)
O=C(C=Cc1ccc(O)cc1)CC(=O)C=Cc1ccc(O)cc1 [bis-demethoxycurcumin],82.7,98.6,92.7 (inactive),104 (inactive)
CC(C)(C)c1cnc(CSc2cnc(NC(=O)C3CCNCC3)s2)o1,105,102,95 (inactive),100 (inactive)
COc1cc2ncnc(Nc3ccc(O)c(Br)c3)c2cc1OC [JAK3 Inhibitor II],88.7,115,83.8 (inactive),127 (inactive)
O=c1[nH]nc(Sc2ncc([N+](=O)[O-])s2)n1-c1ccc2c(c1)OCCO2,58.3 and 32.2,90.9 and 81.2,103 (inactive) and 102 (inactive),137 (inactive) and 134 (inactive)
COc1ccc2c(c1OC)N=C(NC(=O)c1cccnc1)N1CCN=C21,99.8,93.2,94.1 (inactive),101 (inactive)
Cc1ccccc1CNc1ncnc2c1ncn2C1OC(CO)C(O)C1O (stereo unspecified) [Metrifudil],97,94.5,93.7 (inactive),91.4 (inactive)
CC(C)(C)C1(O)CCN2CC3c4ccccc4CCc4cccc(c43)C2C1.Cl (racemic),105,111,88.7 (inactive),91 (inactive)
